In paper PMC7862700, “An all-to-all approach to the identification of sequence-specific readers for epigenetic DNA modifications on cytosine”:

Legend:
Test in all cases: DAPPL (digital affinity profiling via proximity ligation, sequencing); 10 mM Tris-HCl pH 7.5, 50 mM NaCl, 1 mM DTT, 4% glycerol, room temperature, 30 min; GST-TFs on glutathione beads, 16-mer random dsDNA library, 0.1% formaldehyde crosslink after washing; high values mean tight binding
Conditions in all cases: protein: recombinant; tags: N-terminal GST; dsDNA, one strand shown
FLI1 = target: T1, FLI1 (Homo sapiens, UniProt Q01543 1-452)
T1 sequence: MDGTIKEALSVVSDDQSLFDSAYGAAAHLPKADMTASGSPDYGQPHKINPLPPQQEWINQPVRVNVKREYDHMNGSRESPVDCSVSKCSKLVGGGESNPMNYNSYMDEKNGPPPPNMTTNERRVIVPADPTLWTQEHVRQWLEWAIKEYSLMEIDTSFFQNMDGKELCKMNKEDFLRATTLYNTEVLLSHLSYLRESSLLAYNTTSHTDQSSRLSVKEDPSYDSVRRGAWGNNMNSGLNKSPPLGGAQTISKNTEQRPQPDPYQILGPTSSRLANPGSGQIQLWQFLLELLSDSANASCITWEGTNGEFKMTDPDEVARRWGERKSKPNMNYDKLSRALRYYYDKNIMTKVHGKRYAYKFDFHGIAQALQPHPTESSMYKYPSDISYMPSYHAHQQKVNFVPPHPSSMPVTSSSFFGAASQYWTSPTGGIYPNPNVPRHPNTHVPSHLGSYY
Summary of the method: (§1)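 Human transcription factors were made in yeast as GST fusions, captured on glutathione beads and barcoded with DNA. With a tag-only sample included, the pool was incubated with 200 nmole of a random double-stranded 16-mer DNA library in Tris/NaCl/DTT/glycerol buffer at room temperature for 30 min, then crosslinked with 0.1% formaldehyde after washing, ligated by proximity, amplified and sequenced. For binding signal, each hexamer's read frequency for a factor is divided by its frequency for the tag-only sample.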

ELK1 = target: T2, ELK1 (Homo sapiens, UniProt P19419 1-428)
T2 sequence: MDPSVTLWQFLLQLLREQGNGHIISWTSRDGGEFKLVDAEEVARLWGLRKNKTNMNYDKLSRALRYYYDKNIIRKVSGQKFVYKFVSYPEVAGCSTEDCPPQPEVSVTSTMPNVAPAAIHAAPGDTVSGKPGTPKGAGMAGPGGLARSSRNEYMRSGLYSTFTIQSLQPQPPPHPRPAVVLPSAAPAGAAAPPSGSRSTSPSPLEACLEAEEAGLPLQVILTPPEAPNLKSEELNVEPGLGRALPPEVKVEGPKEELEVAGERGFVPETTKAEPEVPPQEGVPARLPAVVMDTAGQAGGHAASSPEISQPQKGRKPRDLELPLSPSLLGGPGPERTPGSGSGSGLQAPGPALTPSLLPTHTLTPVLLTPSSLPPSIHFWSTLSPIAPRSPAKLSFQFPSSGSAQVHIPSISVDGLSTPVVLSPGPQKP
Summary of the method: as §1

GABPA = target: T3, GABPA (Homo sapiens, UniProt Q06546 1-454)
T3 sequence: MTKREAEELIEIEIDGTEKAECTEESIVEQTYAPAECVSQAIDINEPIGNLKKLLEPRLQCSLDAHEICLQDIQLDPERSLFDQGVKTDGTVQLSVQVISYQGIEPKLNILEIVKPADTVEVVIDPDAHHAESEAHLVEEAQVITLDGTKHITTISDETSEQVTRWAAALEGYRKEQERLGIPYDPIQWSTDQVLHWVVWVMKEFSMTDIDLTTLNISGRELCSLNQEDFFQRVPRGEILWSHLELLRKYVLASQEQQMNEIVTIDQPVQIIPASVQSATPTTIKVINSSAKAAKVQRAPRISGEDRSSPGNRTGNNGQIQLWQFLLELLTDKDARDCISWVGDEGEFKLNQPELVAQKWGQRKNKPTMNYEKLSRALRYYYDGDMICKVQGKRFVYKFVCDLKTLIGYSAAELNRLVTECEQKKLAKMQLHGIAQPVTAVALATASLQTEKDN
Summary of the method: as §1

ERG = target: T4, ERG (Homo sapiens, UniProt P11308 1-479)
T4 sequence: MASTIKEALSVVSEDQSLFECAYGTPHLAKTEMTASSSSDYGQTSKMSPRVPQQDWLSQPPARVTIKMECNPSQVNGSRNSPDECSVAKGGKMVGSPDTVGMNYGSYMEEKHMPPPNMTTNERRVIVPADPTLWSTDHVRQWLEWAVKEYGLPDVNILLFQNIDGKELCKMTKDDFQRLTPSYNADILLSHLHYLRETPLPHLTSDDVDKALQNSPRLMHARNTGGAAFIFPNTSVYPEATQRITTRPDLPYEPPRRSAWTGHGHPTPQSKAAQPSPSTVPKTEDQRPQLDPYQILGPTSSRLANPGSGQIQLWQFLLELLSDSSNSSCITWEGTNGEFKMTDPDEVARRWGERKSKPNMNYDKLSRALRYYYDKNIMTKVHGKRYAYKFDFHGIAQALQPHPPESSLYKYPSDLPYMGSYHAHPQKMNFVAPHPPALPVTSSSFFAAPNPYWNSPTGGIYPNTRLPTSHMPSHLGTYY
Summary of the method: as §1

ELF1 = ELF1 (Homo sapiens, UniProt P32519 1-619)
Summary of the method: as §1

EHF = target: T5, EHF (Homo sapiens, UniProt Q9NZC4 1-300)
T5 sequence: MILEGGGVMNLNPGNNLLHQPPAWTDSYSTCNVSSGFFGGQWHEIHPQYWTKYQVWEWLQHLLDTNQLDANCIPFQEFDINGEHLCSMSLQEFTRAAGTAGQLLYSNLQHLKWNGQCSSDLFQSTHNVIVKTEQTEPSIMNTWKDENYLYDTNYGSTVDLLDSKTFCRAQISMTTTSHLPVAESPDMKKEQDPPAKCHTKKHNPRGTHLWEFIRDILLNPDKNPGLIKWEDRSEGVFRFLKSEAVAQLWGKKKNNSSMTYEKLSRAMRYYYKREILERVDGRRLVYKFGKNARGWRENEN
Summary of the method: as §1

SPI1 = SPI1 (Homo sapiens, UniProt P17947 1-270)
Summary of the method: as §1

SPIB = SPIB (Homo sapiens, UniProt Q01892 1-262)
Summary of the method: as §1

ELK3 = target: T6, ELK3 (Homo sapiens, UniProt P41970 1-407)
T6 sequence: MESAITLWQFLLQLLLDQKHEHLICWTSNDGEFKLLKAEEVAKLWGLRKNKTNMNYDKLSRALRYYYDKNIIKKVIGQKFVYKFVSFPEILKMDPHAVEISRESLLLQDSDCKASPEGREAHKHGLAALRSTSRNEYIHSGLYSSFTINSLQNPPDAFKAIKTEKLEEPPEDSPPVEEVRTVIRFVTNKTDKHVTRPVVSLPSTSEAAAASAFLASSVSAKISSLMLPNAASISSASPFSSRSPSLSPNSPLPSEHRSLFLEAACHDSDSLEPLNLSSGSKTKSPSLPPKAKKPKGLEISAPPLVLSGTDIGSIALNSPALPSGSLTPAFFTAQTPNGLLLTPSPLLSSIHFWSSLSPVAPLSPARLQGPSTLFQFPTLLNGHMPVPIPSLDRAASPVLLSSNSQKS
Summary of the method: as §1

ELF1, sequence (P32519 whole entry): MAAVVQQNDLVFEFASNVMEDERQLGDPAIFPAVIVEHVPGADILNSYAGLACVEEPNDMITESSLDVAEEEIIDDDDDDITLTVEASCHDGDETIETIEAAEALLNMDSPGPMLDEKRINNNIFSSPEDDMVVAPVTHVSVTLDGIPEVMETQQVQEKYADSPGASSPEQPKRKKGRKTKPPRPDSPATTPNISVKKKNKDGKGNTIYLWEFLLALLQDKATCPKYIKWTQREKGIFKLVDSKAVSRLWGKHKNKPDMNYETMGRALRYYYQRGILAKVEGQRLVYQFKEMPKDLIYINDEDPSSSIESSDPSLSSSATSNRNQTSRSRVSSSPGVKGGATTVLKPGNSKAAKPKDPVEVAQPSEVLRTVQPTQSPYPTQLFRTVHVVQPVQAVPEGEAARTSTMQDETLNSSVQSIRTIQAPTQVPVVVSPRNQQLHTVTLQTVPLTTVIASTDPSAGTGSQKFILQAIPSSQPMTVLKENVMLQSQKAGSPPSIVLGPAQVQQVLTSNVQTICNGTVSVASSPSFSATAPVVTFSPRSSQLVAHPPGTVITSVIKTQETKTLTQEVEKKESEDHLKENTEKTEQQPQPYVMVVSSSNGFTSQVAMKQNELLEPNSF
SPIB, sequence (Q01892 whole entry): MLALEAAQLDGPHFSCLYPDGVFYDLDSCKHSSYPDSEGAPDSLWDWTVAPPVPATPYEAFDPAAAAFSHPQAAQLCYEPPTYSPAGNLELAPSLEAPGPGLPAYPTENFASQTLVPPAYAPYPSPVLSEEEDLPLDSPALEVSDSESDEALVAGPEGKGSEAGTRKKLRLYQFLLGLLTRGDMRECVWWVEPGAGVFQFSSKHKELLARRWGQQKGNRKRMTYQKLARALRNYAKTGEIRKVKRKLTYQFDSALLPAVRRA

Sequence | binding signal (FLI1) | binding signal (ELK1) | binding signal (GABPA) | binding signal (ERG) | binding signal (ELF1) | binding signal (EHF) | binding signal (SPI1) | binding signal (SPIB) | binding signal (ELK3)
CTACTC | 1.42 fold enrichment (6-mer frequency, TF over GST control) | 1.36 fold enrichment (6-mer frequency, TF over GST control) | 1.51 fold enrichment (6-mer frequency, TF over GST control) | 1.38 fold enrichment (6-mer frequency, TF over GST control) | 1.44 fold enrichment (6-mer frequency, TF over GST control) | 1.38 fold enrichment (6-mer frequency, TF over GST control) | 1.47 fold enrichment (6-mer frequency, TF over GST control) | 1.59 fold enrichment (6-mer frequency, TF over GST control) | 1.46 fold enrichment (6-mer frequency, TF over GST control)
CTTAAC | 1.21 fold enrichment (6-mer frequency, TF over GST control) | 1.17 fold enrichment (6-mer frequency, TF over GST control) | 1.28 fold enrichment (6-mer frequency, TF over GST control) | 1.26 fold enrichment (6-mer frequency, TF over GST control) | 1.35 fold enrichment (6-mer frequency, TF over GST control) | 1.26 fold enrichment (6-mer frequency, TF over GST control) | 1.32 fold enrichment (6-mer frequency, TF over GST control) | 1.4 fold enrichment (6-mer frequency, TF over GST control) | 1.31 fold enrichment (6-mer frequency, TF over GST control)
AATTAT | 1.24 fold enrichment (6-mer frequency, TF over GST control) | 1.25 fold enrichment (6-mer frequency, TF over GST control) | 1.2 fold enrichment (6-mer frequency, TF over GST control) | 1.26 fold enrichment (6-mer frequency, TF over GST control) | 1.22 fold enrichment (6-mer frequency, TF over GST control) | 1.23 fold enrichment (6-mer frequency, TF over GST control) | 1.18 fold enrichment (6-mer frequency, TF over GST control) | 1.23 fold enrichment (6-mer frequency, TF over GST control) | 1.25 fold enrichment (6-mer frequency, TF over GST control)
TCTAGT | 1.05 fold enrichment (6-mer frequency, TF over GST control) | 1.12 fold enrichment (6-mer frequency, TF over GST control) | 1.17 fold enrichment (6-mer frequency, TF over GST control) | 1.1 fold enrichment (6-mer frequency, TF over GST control) | 1.12 fold enrichment (6-mer frequency, TF over GST control) | 1.08 fold enrichment (6-mer frequency, TF over GST control) | 1.03 fold enrichment (6-mer frequency, TF over GST control) | 1.08 fold enrichment (6-mer frequency, TF over GST control) | 1.05 fold enrichment (6-mer frequency, TF over GST control)
TGGCAT | 1.23 fold enrichment (6-mer frequency, TF over GST control) | 1.2 fold enrichment (6-mer frequency, TF over GST control) | 1.2 fold enrichment (6-mer frequency, TF over GST control) | 1.14 fold enrichment (6-mer frequency, TF over GST control) | 1.17 fold enrichment (6-mer frequency, TF over GST control) | 1.12 fold enrichment (6-mer frequency, TF over GST control) | 1.11 fold enrichment (6-mer frequency, TF over GST control) | 1.07 fold enrichment (6-mer frequency, TF over GST control) | 1.13 fold enrichment (6-mer frequency, TF over GST control)
AATACC | 1.25 fold enrichment (6-mer frequency, TF over GST control) | 1.09 fold enrichment (6-mer frequency, TF over GST control) | 1.09 fold enrichment (6-mer frequency, TF over GST control) | 1.21 fold enrichment (6-mer frequency, TF over GST control) | 1.19 fold enrichment (6-mer frequency, TF over GST control) | 1.19 fold enrichment (6-mer frequency, TF over GST control) | 1.14 fold enrichment (6-mer frequency, TF over GST control) | 1.16 fold enrichment (6-mer frequency, TF over GST control) | 1.25 fold enrichment (6-mer frequency, TF over GST control)
TTGTTT | 1.46 fold enrichment (6-mer frequency, TF over GST control) | 1.45 fold enrichment (6-mer frequency, TF over GST control) | 1.36 fold enrichment (6-mer frequency, TF over GST control) | 1.6 fold enrichment (6-mer frequency, TF over GST control) | 1.37 fold enrichment (6-mer frequency, TF over GST control) | 1.51 fold enrichment (6-mer frequency, TF over GST control) | 1.28 fold enrichment (6-mer frequency, TF over GST control) | 1.52 fold enrichment (6-mer frequency, TF over GST control) | 1.49 fold enrichment (6-mer frequency, TF over GST control)
